Laboratory results reported in PubChem BioAssay (Tox21).
Results filed as inconclusive are left out. Where a call stands in place of a potency, no number is given. Calls of active or inactive are those of the source. Calls come from the whole dose curve; as a rule, active = well fitted curve in the direction sought with a large enough effect in the repeat runs; inconclusive = weak or mixed curves; inactive = no such curve, though single readings can be large; an effect the other way counts as inactive or inconclusive.

The compounds below were run against Cytochrome P450 2C9 (Homo sapiens) (UniProt P11712) (assay: Cytochrome P450 Family 2 Subfamily C Member 9 (CYP2C9) small molecule antagonists: luciferase reporter qHTS assay (AID 1671198)). Conditions: P450-Glo CYP2C9 enzyme assay, luciferin luminescence; series mostly up to 53 µM.
Outline: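 CYP2C9 activity was measured with a P450-Glo proluciferin substrate. Enzyme–substrate mix was held with compound for 10 min at room temperature, then NADPH regeneration solution was added for 1 h at 37C. Luciferin product was read as luminescence.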
Note: nearly all actives have a fitted effect of over 50% in size.
Potency is the fitted concentration of half-maximal effect.

Chain of Cytochrome P450 2C9 (Homo sapiens) (P11712 whole entry, looked up): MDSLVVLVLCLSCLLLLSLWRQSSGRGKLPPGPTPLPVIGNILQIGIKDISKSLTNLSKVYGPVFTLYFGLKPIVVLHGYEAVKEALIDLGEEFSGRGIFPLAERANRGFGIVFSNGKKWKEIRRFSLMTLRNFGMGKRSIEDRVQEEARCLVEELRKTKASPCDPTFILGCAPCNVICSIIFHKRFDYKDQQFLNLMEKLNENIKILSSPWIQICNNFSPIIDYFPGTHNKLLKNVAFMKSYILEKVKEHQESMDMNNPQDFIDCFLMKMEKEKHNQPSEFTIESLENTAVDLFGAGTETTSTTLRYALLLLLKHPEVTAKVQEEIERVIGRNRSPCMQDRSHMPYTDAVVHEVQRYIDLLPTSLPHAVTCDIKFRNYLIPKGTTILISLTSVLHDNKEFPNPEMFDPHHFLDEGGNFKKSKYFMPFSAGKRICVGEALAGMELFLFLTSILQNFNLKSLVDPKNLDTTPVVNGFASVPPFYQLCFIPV

SMILES	Potency
CC(=O)OC(C)OC(C)=O	inactive
CC(C)C(=O)OC/C=C/c1ccccc1	35.6 µM (active)
CN1CCN(C2=Nc3cc(F)ccc3Cc3ccccc32)CC1	inactive
CC(C)=CCCC(C)CCOC=O (stereo not given)	71 µM (active)
C[C@]12C(=O)OC(=O)[C@H]1[C@H]1C=C[C@@H]2C1	inactive
CCN(CC)CCNC(=O)COc1ccc(Cl)cc1	inactive
CCCOc1ccc2c(c1)CC[C@@H]1[C@@H]2CC[C@]2(C)C(OC)CC[C@@H]12 (stereo not given in full)	34.7 µM (active)
CCCS(=O)c1ccc2nc(NC(=O)OC)[nH]c2c1 (stereo not given)	inactive
CCN(CC)C(=O)N(CC)CC	inactive
CN(C)CCOc1ccccc1Cc1ccccc1	inactive
CCCNC(C)C(=O)Nc1c(C)csc1C(=O)OC (stereo not given)	inactive
C=CCc1cc(OC)c(O)c(C(=O)NCCO)c1	inactive
CC/C=C\CCOC(=O)CCCCC	inactive
C[C@@H](N)C(=O)O	inactive
CCOC(=O)C(Br)c1ccccc1 (stereo not given)	79.6 µM (active)

Each compound was assayed against Cytochrome P450 1A2 (Homo sapiens) (UniProt P05177) (assay: Cytochrome P450 Family 1 Subfamily A Member 2 (CYP1A2) small molecule antagonists: luciferase reporter qHTS assay (AID 1671199)). Conditions: P450-Glo CYP1A2 enzyme, luciferin luminescence, 1 h; series mostly up to 53 µM.
Outline: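 Enzymatic CYP1A2 assay, human, luminescent: 10 min compound–enzyme–substrate preincubation, 1 h NADPH-dependent turnover, 20 min detection step, room temperature throughout. Reduced light indicates lower CYP1A2 activity.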

Chain of Cytochrome P450 1A2 (Homo sapiens) (P05177 whole entry, looked up): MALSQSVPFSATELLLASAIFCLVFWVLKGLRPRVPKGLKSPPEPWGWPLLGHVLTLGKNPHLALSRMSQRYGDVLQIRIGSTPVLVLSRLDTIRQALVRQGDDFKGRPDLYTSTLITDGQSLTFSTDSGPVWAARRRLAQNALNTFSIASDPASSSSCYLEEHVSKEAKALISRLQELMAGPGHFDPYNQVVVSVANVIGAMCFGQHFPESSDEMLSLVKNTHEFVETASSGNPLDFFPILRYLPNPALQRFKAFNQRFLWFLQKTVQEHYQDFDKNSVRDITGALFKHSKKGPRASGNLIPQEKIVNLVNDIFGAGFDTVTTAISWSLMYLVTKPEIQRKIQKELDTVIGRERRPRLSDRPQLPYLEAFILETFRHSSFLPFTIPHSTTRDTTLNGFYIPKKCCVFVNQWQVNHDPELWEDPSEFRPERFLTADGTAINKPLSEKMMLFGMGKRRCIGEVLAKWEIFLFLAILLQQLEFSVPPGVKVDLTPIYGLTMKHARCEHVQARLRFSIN

SMILES	Potency
CC1(C)C(=O)N(Cl)C(=O)N1Br	inactive
CC1(O)CSC(C)(O)CS1 (stereo not given)	39.9 µM (active)
CC(Oc1c(Cl)cccc1Cl)C1=NCCN1 (stereo not given)	12.9 µM (active)
O=C1CCCCCCCCCCC(=O)OCCO1	22.4 µM (active)
CO[C@@]1(NC(=O)CSCC#N)C(=O)N2C(C(=O)O)=C(CSc3nnnn3C)CS[C@@H]21	24.5 µM (active)
OCCN(CCO)c1ccccc1	inactive
c1ccc(CN(CC2=NCCN2)c2ccccc2)cc1	inactive
CN1CCN(C2=Nc3ccccc3Oc3ccc(Cl)cc32)CC1	inactive
CN(C)C(=O)NC1(c2ccccc2)CCN(CCC[C@]2(c3ccc(Cl)c(Cl)c3)CCCN(C(=O)c3ccccc3)C2)CC1	inactive

These compounds were tested against Voltage-gated inwardly rectifying potassium channel KCNH2 (Homo sapiens) (UniProt Q12809) (assay: Human Ether-a-go-go-Related Gene (hERG) channel small molecule antagonists: fluorescence cell-based qHTS assay (AID 1671200;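 for activity change, negative = inhibition: hERG-expressing U2OS cells given a thallium stimulus after FluxOR II dye loading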)). Conditions: hERG-U2OS cells, FluxOR thallium flux fluorescence; series mostly up to 76.8 µM.
Outline: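 Quantitative HTS in hERG-U2OS cells: thallium entry through the channel reports activity, read as continuous 480/540 nm fluorescence over 2 min after stimulus addition.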

Chain of Voltage-gated inwardly rectifying potassium channel KCNH2 (Homo sapiens) (Q12809 whole entry, looked up): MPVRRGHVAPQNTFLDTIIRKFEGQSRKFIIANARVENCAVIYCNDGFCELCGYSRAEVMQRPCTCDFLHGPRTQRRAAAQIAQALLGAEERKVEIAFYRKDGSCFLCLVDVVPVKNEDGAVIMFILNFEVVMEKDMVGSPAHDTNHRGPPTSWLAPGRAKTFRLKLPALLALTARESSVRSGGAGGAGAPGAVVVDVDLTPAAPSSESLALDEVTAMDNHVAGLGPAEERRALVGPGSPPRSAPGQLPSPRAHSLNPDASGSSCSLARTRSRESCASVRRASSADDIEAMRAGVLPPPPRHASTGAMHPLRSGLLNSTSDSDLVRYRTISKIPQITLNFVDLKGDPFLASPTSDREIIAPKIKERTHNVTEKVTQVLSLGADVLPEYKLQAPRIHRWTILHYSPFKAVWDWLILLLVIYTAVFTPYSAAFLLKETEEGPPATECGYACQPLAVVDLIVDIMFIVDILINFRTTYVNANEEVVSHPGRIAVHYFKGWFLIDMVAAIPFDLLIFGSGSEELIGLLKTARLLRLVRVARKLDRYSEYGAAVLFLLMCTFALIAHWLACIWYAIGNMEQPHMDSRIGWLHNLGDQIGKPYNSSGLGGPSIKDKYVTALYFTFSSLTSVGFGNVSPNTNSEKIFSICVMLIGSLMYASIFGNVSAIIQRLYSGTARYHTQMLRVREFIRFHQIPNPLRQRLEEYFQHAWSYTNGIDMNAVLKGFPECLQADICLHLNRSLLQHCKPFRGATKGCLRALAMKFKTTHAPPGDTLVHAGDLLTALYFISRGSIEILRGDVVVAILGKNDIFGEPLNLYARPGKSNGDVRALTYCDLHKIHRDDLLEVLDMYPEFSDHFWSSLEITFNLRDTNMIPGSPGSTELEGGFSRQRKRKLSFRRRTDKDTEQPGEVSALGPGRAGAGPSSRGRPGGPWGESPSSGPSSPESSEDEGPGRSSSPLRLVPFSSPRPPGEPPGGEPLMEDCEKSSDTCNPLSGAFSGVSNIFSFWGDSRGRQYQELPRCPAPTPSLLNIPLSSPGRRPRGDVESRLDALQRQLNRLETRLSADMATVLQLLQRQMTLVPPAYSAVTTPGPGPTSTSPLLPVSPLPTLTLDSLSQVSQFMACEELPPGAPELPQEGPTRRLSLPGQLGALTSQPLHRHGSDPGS

SMILES	Potency	activity change, negative = inhibition
CC1(C)C(=O)N(Cl)C(=O)N1Br	inactive	–
CC(=O)OC(C)OC(C)=O	inactive	–
CC(C)C(=O)OC/C=C/c1ccccc1	inactive	–
CCC1(C)NC(=O)NC1=O (stereo not given)	inactive	–
CC1(O)CSC(C)(O)CS1 (stereo not given)	inactive	–
CN1CCN(C2=Nc3cc(F)ccc3Cc3ccccc32)CC1	inactive	–
CC(Oc1c(Cl)cccc1Cl)C1=NCCN1 (stereo not given)	inactive	–
CCCNC(C)(C)COC(=O)c1ccccc1	inactive	–
O=C1CCCCCCCCCCC(=O)OCCO1	inactive	–
CO[C@@]1(NC(=O)CSCC#N)C(=O)N2C(C(=O)O)=C(CSc3nnnn3C)CS[C@@H]21	inactive	–
CC(C)C[C@H](NC(=O)OCC1c2ccccc2-c2ccccc21)C(=O)O	inactive	–
CC(C)=CCCC(C)CCOC=O (stereo not given)	inactive	–
CCCCNc1cc(C(=O)O)cc(S(N)(=O)=O)c1Oc1ccccc1	inactive	–
OCCN(CCO)c1ccccc1	inactive	–
O=C1CCC(C2CCCCC2)CC1	inactive	–
C[C@]12C(=O)OC(=O)[C@H]1[C@H]1C=C[C@@H]2C1	inactive	–
CCN(CC)CCNC(=O)COc1ccc(Cl)cc1	13.4 µM (active)	–
CC(CNC1CCCCC1)OC(=O)c1ccccc1 (stereo not given)	inactive	–

SMILES	Potency	activity change, negative = inhibition
CCCOc1ccc2c(c1)CC[C@@H]1[C@@H]2CC[C@]2(C)C(OC)CC[C@@H]12 (stereo not given in full)	inactive	–
C1CCOC1	inactive	–
c1ccc(CN(CC2=NCCN2)c2ccccc2)cc1	19 µM (active)	–
CN1CCN(C2=Nc3ccccc3Oc3ccc(Cl)cc32)CC1	16.9 µM (active)	–
ClC(Cl)Cl	inactive	–
CCCS(=O)c1ccc2nc(NC(=O)OC)[nH]c2c1 (stereo not given)	inactive	–
NC(Cc1ccc(F)cc1)C(=O)O (stereo not given)	–	3.14% [at 6.97 µM] (inactive)
CCN(CC)C(=O)N(CC)CC	inactive	–
CCCC(CCC)(C(=O)OCC)C(=O)OCC	inactive	–
CC[C@H]1CC[C@H](NCc2cc3c(cc2OC)[C@H]2C[C@H]2C(=O)N3C)[C@H](c2ccccc2)N1	inactive	–
CN(C)CCOc1ccccc1Cc1ccccc1	7.56 µM (active)	–
CCCNC(C)C(=O)Nc1c(C)csc1C(=O)OC (stereo not given)	inactive	–
C=CCc1cc(OC)c(O)c(C(=O)NCCO)c1	inactive	–
CC/C=C\CCOC(=O)CCCCC	inactive	–
C[C@@H](N)C(=O)O	inactive	–
CCOC(=O)C(Br)c1ccccc1 (stereo not given)	inactive	–
C=O	inactive	–
CC(C)NCC(O)COc1ccc(CCOCC2CC2)cc1 (stereo not given)	inactive	–
